# From the supplement of paper PMC6555819
# Experiments:
# Assay in all cases: PBM binding z-score (relative to random genomic background probes); higher = stronger binding; sequences stand for … in GC…GCGATTGACAGCGTAGAATGAAGG
# [1] = system: FXR:RXRa (NR concentration 270 nM, RXRa partner concentration 90 nM)
# In short: (§1)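 For binding z-scores, the reference was random background probes on custom Agilent 4×180K protein-binding microarrays. These arrays were incubated 1 h with ligand-free nuclear receptor dimers in PBS pH 7.4, 2% milk, 0.02% Triton X-100, 1 mM DTT, 0.2 mg/mL BSA and 0.4 mg/ml salmon testes DNA. Fluorescence was scanned after antibody detection of each partner (one per run) and regression-normalized.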
# [2] = system: LXRa:RXRa (NR concentration 270 nM, RXRa partner concentration 90 nM)
# In short: as §1
# [3] = system: LXRa homodimer (NR concentration 270 nM)
# In short: as §1
# [4] = system: LXRb:RXRa (NR concentration 270 nM, RXRa partner concentration 90 nM)
# In short: as §1
# [5] = system: LXRb homodimer (NR concentration 270 nM)
# In short: as §1
# [6] = system: PPARa:RXRa (NR concentration 270 nM, RXRa partner concentration 90 nM)
# In short: as §1
# [7] = system: PPARg:RXRa (NR concentration 180 nM, RXRa partner concentration 90 nM)
# In short: as §1
# [8] = system: PPARg:RXRa 270nM:90nM, anti-RXR (NR concentration 270 nM, RXRa partner concentration 90 nM)
# In short: as §1
# [9] = system: PPARg:RXRa 30nM:10nM, anti-RXR (NR concentration 30 nM, RXRa partner concentration 10 nM)
# In short: as §1
# [10] = system: PPARg:RXRa 90nM:30nM, anti-RXR (NR concentration 90 nM, RXRa partner concentration 30 nM)
# In short: as §1
sequence,measurement,setting,value
TCTATTAGTTAATTAGGGCAACCGAAACAGCGGA,PBM binding z-score,[1],0.524
same,PBM binding z-score,[2],0.526
same,PBM binding z-score,[3],0.315
same,PBM binding z-score,[4],0.637
same,PBM binding z-score,[5],0.558
same,PBM binding z-score,[6],2.73
same,PBM binding z-score,[7],2.2
same,PBM binding z-score,[8],2.94
same,PBM binding z-score,[9],3.88
same,PBM binding z-score,[10],3.37
TCTTGTAGATCAACAGGGGGTTAAGAAAGATCGA,PBM binding z-score,[1],1.48
same,PBM binding z-score,[2],2.69
same,PBM binding z-score,[3],0.266
same,PBM binding z-score,[4],3.75
same,PBM binding z-score,[5],8.09
same,PBM binding z-score,[6],2.75
same,PBM binding z-score,[7],0.692
same,PBM binding z-score,[8],2.99
same,PBM binding z-score,[9],3.73
same,PBM binding z-score,[10],3.26
CCGAGCAGGCCAATCTGGGTCACTCAAGGCTTGA,PBM binding z-score,[1],1.11
same,PBM binding z-score,[2],1.16
same,PBM binding z-score,[3],-0.65
same,PBM binding z-score,[4],0.371
same,PBM binding z-score,[5],-1.25
same,PBM binding z-score,[6],2.65
same,PBM binding z-score,[7],2.05
same,PBM binding z-score,[8],2.12
same,PBM binding z-score,[9],-0.249
same,PBM binding z-score,[10],1.21
TCTTGTAGAGCAAAGGTTAAGAAAGCCGAAGCCT,PBM binding z-score,[1],0.884
same,PBM binding z-score,[2],1.23
same,PBM binding z-score,[3],-0.186
same,PBM binding z-score,[4],1.4
same,PBM binding z-score,[5],-0.852
same,PBM binding z-score,[6],4.91
same,PBM binding z-score,[7],8.91
same,PBM binding z-score,[8],8.58
same,PBM binding z-score,[9],8.43
same,PBM binding z-score,[10],8.68
CCTACTGGGCCCAAAAGGTCATTGATGCCGATAA,PBM binding z-score,[1],4.23
same,PBM binding z-score,[2],4.84
same,PBM binding z-score,[3],3.68
same,PBM binding z-score,[4],4.62
same,PBM binding z-score,[5],0.521
same,PBM binding z-score,[6],4.61
same,PBM binding z-score,[7],1.78
same,PBM binding z-score,[8],3.47
same,PBM binding z-score,[9],0.593
same,PBM binding z-score,[10],2.69
TCATATAGGTATAGGTGAAAGTCGAACGATATGA,PBM binding z-score,[1],0.449
same,PBM binding z-score,[2],0.366
same,PBM binding z-score,[3],-0.346
same,PBM binding z-score,[4],0.177
same,PBM binding z-score,[5],-0.47
same,PBM binding z-score,[6],1.42
same,PBM binding z-score,[7],1.72
same,PBM binding z-score,[8],2.44
same,PBM binding z-score,[9],3.51
same,PBM binding z-score,[10],3.05
TCTATTAGTTGATTACGGCAACCGAAACAGCGGA,PBM binding z-score,[1],0.899
same,PBM binding z-score,[2],0.638
same,PBM binding z-score,[3],0.651
same,PBM binding z-score,[4],0.546
same,PBM binding z-score,[5],0.998
same,PBM binding z-score,[6],0.921
same,PBM binding z-score,[7],0.134
same,PBM binding z-score,[8],1.95
same,PBM binding z-score,[9],3.63
same,PBM binding z-score,[10],3.1
TTACCAAGGTGAAGGTCGTTGAGCCCTCTGTAGA,PBM binding z-score,[1],1.3
same,PBM binding z-score,[2],1.24
same,PBM binding z-score,[3],-0.339
same,PBM binding z-score,[4],0.883
same,PBM binding z-score,[5],-1.13
same,PBM binding z-score,[6],2.65
same,PBM binding z-score,[7],2.83
same,PBM binding z-score,[8],4.43
same,PBM binding z-score,[9],2.31
same,PBM binding z-score,[10],3.92
TCATATAGGTGAACAGGTGAAAGTCCGTAAGTTA,PBM binding z-score,[1],1.35
same,PBM binding z-score,[2],1.14
same,PBM binding z-score,[3],0.444
same,PBM binding z-score,[4],1.22
same,PBM binding z-score,[5],0.00841
same,PBM binding z-score,[6],3.47
same,PBM binding z-score,[7],4.77
same,PBM binding z-score,[8],4.6
same,PBM binding z-score,[9],4.3
same,PBM binding z-score,[10],4.44
TCAAATAGGTAAAAGGTGAAAGTCGGTGTGGTAA,PBM binding z-score,[1],2.23
same,PBM binding z-score,[2],1.93
same,PBM binding z-score,[3],0.419
same,PBM binding z-score,[4],2.06
same,PBM binding z-score,[5],-0.106
same,PBM binding z-score,[6],5.45
same,PBM binding z-score,[7],8.26
same,PBM binding z-score,[8],8.33
same,PBM binding z-score,[9],8.45
same,PBM binding z-score,[10],9.13
TCTTGTAGATGAATAGAGGTTAAGAAAGTGCGCT,PBM binding z-score,[1],1.46
same,PBM binding z-score,[2],3.5
same,PBM binding z-score,[3],0.638
same,PBM binding z-score,[4],1.98
same,PBM binding z-score,[5],0.559
same,PBM binding z-score,[6],1.93
same,PBM binding z-score,[7],0.366
same,PBM binding z-score,[8],2.17
same,PBM binding z-score,[9],3.31
same,PBM binding z-score,[10],2.67
CCTTACGGGTCACGAGGTTATAGCCCGACGAGCG,PBM binding z-score,[1],6.99
same,PBM binding z-score,[2],4.42
same,PBM binding z-score,[3],0.302
same,PBM binding z-score,[4],3.77
same,PBM binding z-score,[5],-0.0981
same,PBM binding z-score,[6],6.03
same,PBM binding z-score,[7],7.34
same,PBM binding z-score,[8],6.97
same,PBM binding z-score,[9],3.33
same,PBM binding z-score,[10],5.71
